# Results filed as inconclusive are left out. Active and inactive are the calls of the source. Calls come from the whole dose curve; as a rule, active = well fitted activation curve with a large enough effect; inconclusive = small, poorly fitted or top-dose-only effect; inactive = flat fitted curve, though single readings scatter.
# Assay: qHTS for Inhibitors of Cell Surface uPA Generation: FP59 Counterscreen for Cherry-picked Compounds; note: 0% is about no effect
# Conditions: FP59 anthrax toxin cytotoxicity counterscreen, cells; series mostly up to 115 µM; activity (protection from FP59): at the top concentration
row,Structure (SMILES),activity (protection from FP59)
1,CSc1ccc(CNCCCN(C)C)cc1,-1.44% (inactive)
2,CC(=O)c1ccc(N2CCN(C(=S)NCc3ccco3)CC2)cc1,-1.24% (inactive)
3,CCCCn1c(=NC(=O)c2ccco2)c(C(=O)OCC)cc2c(=O)n3cccc(C)c3nc21,10.2% (inactive)
4,COc1cc(NC(=S)NCCc2ccc(S(N)(=O)=O)cc2)c(OC)cc1Cl,-1.42% (inactive)
5,COc1cccc(NC(=S)NCc2ccc3c(c2)cc(C)n3C)c1,-0.806% (inactive)
6,CC(=O)COc1ccc2c(-c3cccc([N+](=O)[O-])c3)cc(=O)oc2c1,-0.595% (inactive)
7,Cc1ccc2nc(-c3ccncc3)cc(C(=O)NCCc3ccc(F)cc3)c2c1,-1.48% (inactive)
8,COc1ccc2cc(CCNC(=O)c3ccc4c(c3)OCO4)c(=O)[nH]c2c1,-1.1% (inactive)
9,COCCn1nnnc1C(C(C)C)N1CCCC(C)C1 (centres undefined),-1.3% (inactive)
10,CN(C(=O)CCn1c(=S)oc2ccccc21)c1ccc(F)cc1,-0.761% (inactive)
11,CC(=O)Nc1sc(C)c(C)c1C(=O)OCC(=O)NC(C)c1ccccc1 (centres undefined),-1.02% (inactive)
12,NC(=O)CC(NC(=O)Cc1cccc2ccccc12)c1ccc(N2CCN(c3ccc(F)cc3)CC2)c([N+](=O)[O-])c1 (centres undefined),-1.4% (inactive)
13,Cn1c(SCC(=O)NNC(=O)c2ccc(Br)cc2)nnc1-c1cccnc1,-1.37% (inactive)
14,COc1ccc(-c2cc(-c3ccccc3)nc3ncnn23)cc1,-1.42% (inactive)
15,O=C(c1cc(COc2c(F)cccc2F)on1)N1CCc2ccccc2C1,-0.72% (inactive)
16,CC1(C)Oc2ccc3ccc(=O)oc3c2[C@@H](O)[C@H]1O,-1.51% (inactive)
17,COc1ccccc1NC(=O)Cn1ncc2c1-c1ccccc1OC2,-1.3% (inactive)
18,CCOc1ccc(NS(=O)(=O)c2ccc(C(=O)N3CCC3)cc2)cc1,-0.726% (inactive)
19,COc1ccc(C(=O)N2CCN(c3ccc(C(C)=O)cc3)CC2)cc1S(=O)(=O)N1CCCC1,-1.46% (inactive)
20,CCC(=O)Nc1nc(-c2cc([N+](=O)[O-])cs2)cs1,-1.47% (inactive)

row,Structure (SMILES),activity (protection from FP59)
1,Cc1c(NC(=O)C(C)OC(=O)CCC2CCCC2)c(=O)n(-c2ccccc2)n1C (centres undefined),-1.45% (inactive)
2,Cc1oc(-c2ccccc2F)nc1CS(=O)(=O)CC(=O)NC1CCCC(C)C1C (centres undefined),3.16% (inactive)
3,NC(=O)CC(NC(=O)Cc1cccc2ccccc12)c1ccc(N2CCC(Cc3ccccc3)CC2)c([N+](=O)[O-])c1 (centres undefined),-1.17% (inactive)
4,CCCCN(CC)CCNC(=O)c1cc2cc3ccc(Cl)cc3nc2o1,-1.38% (inactive)
5,COc1cccc(NC(=O)CSc2nc3ncc(Br)cc3[nH]2)c1,-1.32% (inactive)
6,O=C(O)CSc1nnc(COc2ccccc2)n1-c1ccccc1,-1.31% (inactive)
7,COC(=O)CCSCC(=O)N1N=C(c2ccc(OC)cc2)CC1c1cccc(OC)c1OC (centres undefined),-1.4% (inactive)
8,COc1ccc(C2=C/C(=C\c3ccccc3OC(C)=O)C(=O)O2)cc1,3.33% (inactive)
9,O=C(NC(=S)Nc1c(F)cc(F)cc1Br)c1ccc2c(c1)OCCO2,-1.02% (inactive)
10,Cn1c(SCC(=O)NCCc2ccccc2)ncc(C(=O)Nc2ccc(F)cc2)c1=O,-1.23% (inactive)
11,C[C@]12CCC(O)CC1CCC1C2CC[C@]2(C)C(c3cc(C(F)(F)F)n[nH]3)CCC12 (some centres undefined),-1.52% (inactive)
12,O=C(Nc1ccc2c(c1)CCC2)Nc1ccc2c(c1)OCO2,0.325% (inactive)
13,CN(CC(=O)NCCCn1ccnc1)S(=O)(=O)c1ccc(Cl)cc1,-0.501% (inactive)
14,O=[N+]([O-])c1ccc(C[n+]2cccc(O)c2)cc1,-1.21% (inactive)
15,O=C(Nc1ccnn1C1CCN(CCCC2CCCC2)CC1)c1ccccc1,-1.38% (inactive)
16,CCN(c1ccccc1)S(=O)(=O)c1ccc(NC(=O)c2ccco2)cc1,0.139% (inactive)
17,Cc1nc(SCc2nc3ccccc3[nH]2)c2oc3cc([N+](=O)[O-])ccc3c2n1,-0.853% (inactive)
18,O=C(CN1CCN(Cc2ccc(Cl)cc2)C1=O)NCc1cccs1,-1.43% (inactive)
19,CCc1nc(SCC(N)=O)c2c(=O)n(C)c(=O)n(C)c2n1,-1.48% (inactive)

# From PubChem BioAssay AID720517 (National Center for Advancing Translational Sciences (NCATS), 2013)
